KB-3-1 tox: qHTS assay for MDR1-selective chemotherapeutics: Primary screen using the parental adenocarcinoma cell KB-3-1. KB-3-1 viability, CellTiter-Glo ATP luminescence, 72 h. Potency, µM (top dose mostly 46.1 µM), most hits filed as cytotoxic. 400,000 tested, 1.4% active. AID 1347075, 2019; also: nearly all actives have a fitted effect of over 60% in size
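Using CellTiter-Glo luminescence, growth of non-resistant KB-3-1 adenocarcinoma cells is assessed 72 h after pin-tool compound addition at 37 °C. Normalized responses across the concentration series yield fitted curves.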
KB-V1 MDR tox: qHTS assay for MDR1-selective chemotherapeutics: Primary screen using the drug-selected MDR subline cells KB-V1; KB-V1 MDR cells viability, CellTiter-Glo, 72 h; Potency, µM (series often up to 46.1 µM), usual class: cytotoxic; 400,000 tested, 3.4% active; also: nearly all actives have a fitted effect of over 60% in size
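Cells of the MDR subline KB-V1 are plated, dosed with compound at multiple concentrations, and incubated 72 h at 37 degrees C; CellTiter-Glo is then added and luminescence read after 10 min.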
HT1080-NT tox: qHTS for induction of synthetic lethality in tumor cells producing 2HG: qHTS for the HT-1080-NT fibrosarcoma cell line | HT-1080-NT fibrosarcoma viability, CellTiter-Glo ATP luminescence, 48 h | Potency, µM (top dose mostly 46.1 µM), for the others: at the top dose activity, negative = less viability, most hits filed as cytotoxic | 360,000 tested, 1.6% active;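 also: NT is the 2HG producing partner of a matched IDH1 knockdown line; 0% = DMSO-treated cells and -100% = media-only wells without cells; nearly all actives have a fitted effect of over 55% in size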
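Viability by CellTiter-Glo luminescence after 48 h compound exposure at 37C of HT-1080-NT cells (750/well, RPMI, 5% FBS). % activity scaled between DMSO wells and medium-only wells, then curve-fitted and categorized by curve class.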
HT1080 IDH1KD tx: qHTS for induction of synthetic lethality in tumor cells producing 2HG: qHTS for the HT-1080-IDH1KD cell line; HT-1080 IDH1 knockdown viability, ATP luminescence, 48 h; Potency, µM (titrated, usually from 46.1 µM), for inactives: top-dose activity, negative = toxicity, hits mostly cytotoxic; 360,000 tested, 2% active; AID 686971, 2013;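 also: 0% = DMSO wells and -100% = cell-free medium wells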
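Cytotoxicity counter-line: IDH1KD HT-1080, 48 h, CellTiter-Glo. Curves classed by r2, magnitude and activity.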
Starred values were filed as active, the others as inactive; i = inactive; ? = inconclusive; nt = no result given; [ ] = another dose, or the depositor's remark. A selection: hits, their analogues and other compounds. The true share with any hit is near 5.7%. Calls follow the shape of the dose curve; as a rule, active = well fitted curve in the direction sought with a large enough effect; inconclusive = small, poorly fitted or top-dose-only effect, or another doubt; inactive = no such curve, though single readings can be large; an effect the other way counts as inactive or inconclusive. Unless noted, % is scaled to controls: 0 for no effect and ±100 for the full control effect; potency is read from the fitted curve at half-maximal effect.

SMILES	KB-3-1 tox	KB-V1 MDR tox	HT1080-NT tox	HT1080 IDH1KD tx
C(=C\c1nc(N2CCCC2)c2ccccc2n1)/c1ccccc1	23µM*	?	26µM*	?
O=C(NCc1ccc2c(c1)OCO2)C1CCN(c2ccc(S(=O)(=O)N3CCCC3)cc2)CC1	?	2.6µM*	-2%	0%
CCOc1ccc(/C=C/C(=O)c2ccccc2)cc1	i	i	6%	5%
COc1ccc(S(=O)(=O)N(C)CC(=O)Nc2ccccc2C(F)(F)F)cc1Cl	i	15µM*	-8%	-6%
COCCCNC(=O)CC(c1cc(OC)c(OC)c(OC)c1)N1Cc2ccccc2C1=O (configuration not stated)	i	i	nt	nt
O=c1c2c3c(sc2nnn1Cc1ccc(Br)cc1)CCCC3	i	i	nt	nt
CCN(CCCNC(=O)c1cc2c(=O)[nH]c3ccc(C)cc3c2s1)Cc1ccccc1	i	i	nt	nt
Cn1c(SCC(=O)NCc2ccccc2)nc2ccccc21	i	15µM*	0%	1%
COc1ccccc1-c1noc(-c2ccc(N3CCN(c4ccccc4)CC3)c([N+](=O)[O-])c2)n1	i	i	nt	nt
O=C1NC(c2ccc3ccccc3c2)Nc2ccccc21 (configuration not stated)	?	16µM*	?	?
O=C(CSc1ncc2c(n1)-c1ccccc1N(Cc1ccc(Cl)cc1)S2(=O)=O)c1ccccc1	i	i	nt	nt
Cc1ccc(S(=O)(=O)N2CCCCC2CCNC(=O)C(=O)NC2CC2)cc1 (configuration not stated)	i	8.2µM*	-3%	0%
Cc1ccc(CSC2=NS(=O)(=O)c3ccccc32)cc1	i	i	nt	nt
C#CCn1c(S(=O)(=O)Cc2ccc(F)cc2)nc(-c2ccccc2)c1-c1ccccc1	16µM*	5.2µM*	?	1.4µM*
Nc1c(C(=O)NCc2ccco2)nnn1CC(=O)Nc1ccccc1	i	i	0%	-2%
CN1CCN(c2ccc([N+](=O)[O-])cc2C(=O)Nc2ccccc2)CC1	i	i	-6%	-13%
COc1ccc2oc3cc(C)[n+]([O-])c(-c4ccc(Br)cc4)c3c2c1	?	2.9µM*	-8%	-5%
Cc1nc(-c2cc(C#N)c(=O)[nH]c2C)cs1	?	4.6µM*	-15%	4%
Cc1cccc(N=C2NC(=O)/C(=C/c3cccn3C)S2)c1	?	5.8µM*	-16%	-28%
COc1ccc(/C=C2/Sc3ccc(C(=O)NCCCN4CCOCC4)cc3NC2=O)cc1OC	?	i	?	21µM*
CC(=O)n1c2ccccc2c2c1c1ccccc1n2C	i	i	23µM*	?
Cn1c(=O)c(C(=O)NCCO)c(O)c2ccccc21	?	i	?	?
O=C(NC(Cc1ccccc1)c1ccc2c(c1)OCCCO2)c1ccccc1F (configuration not stated)	i	16µM*	2%	-21%
CN(C)NC1=CC(=[N+]2CCCC2)CC(C)(C)C1	i	i	4%	2%
Cc1cc(C)c2nc(N3CCCC(C(=O)NCc4ccccc4F)C3)sc2c1 (configuration not stated)	i	i	nt	nt
SMILES	KB-3-1 tox	KB-V1 MDR tox	HT1080-NT tox	HT1080 IDH1KD tx
CCC(=O)Nc1cccc(SC)c1	i	i	9%	4%
c1ccc(CNc2ncnc3c2oc2ccccc23)nc1	i	21µM*	-4%	-2%
O=C(Nc1ccc(F)c(Cl)c1)C1CCCN1S(=O)(=O)c1ccc(F)cc1 (configuration not stated)	i	i	nt	nt
COc1cc(/C=C/C(=O)c2ccc3c(c2)OCO3)cc(OC)c1OC	?	21µM*	?	?
CCn1c(=O)c(C(=O)NNC(=O)c2ccccc2Cl)c(O)c2ccccc21	i	?	?	-22%
O=S(=O)(Cc1cc(Cl)nc(-c2ccccc2)n1)c1ccccc1	i	i	2%	?
CC1(C)OC(=O)C2(Cc3cc(C(F)(F)F)ccc3N3CCCCC32)C(=O)O1 (configuration not stated)	i	?	nt	nt
Cc1cc(NCCCn2ccnc2)n2nc(C)c(-c3ccc(Cl)cc3)c2n1	?	23µM*	-26%[9.24 µM]	11µM*

Compound activity from PubChem BioAssay.
